What is called inhibition is the change of the read-out against control, counted positive when it falls.

The target of one test is Solute carrier family 2, facilitated glucose transporter member 1 (Homo sapiens) (UniProt P11166). Description: ST_JUDE_LEISH: Cytotoxicity at 2uM final concentration against transgenic Leishmania Mexicana promastigotes LmGLUT1 that are glucose transport deficient and complemented with the human glucose transporter GLUT1. Activity is measured by DNA content using SYBR green in vitro. Format: functional.
Chain of Solute carrier family 2, facilitated glucose transporter member 1 (Homo sapiens) (P11166 whole entry): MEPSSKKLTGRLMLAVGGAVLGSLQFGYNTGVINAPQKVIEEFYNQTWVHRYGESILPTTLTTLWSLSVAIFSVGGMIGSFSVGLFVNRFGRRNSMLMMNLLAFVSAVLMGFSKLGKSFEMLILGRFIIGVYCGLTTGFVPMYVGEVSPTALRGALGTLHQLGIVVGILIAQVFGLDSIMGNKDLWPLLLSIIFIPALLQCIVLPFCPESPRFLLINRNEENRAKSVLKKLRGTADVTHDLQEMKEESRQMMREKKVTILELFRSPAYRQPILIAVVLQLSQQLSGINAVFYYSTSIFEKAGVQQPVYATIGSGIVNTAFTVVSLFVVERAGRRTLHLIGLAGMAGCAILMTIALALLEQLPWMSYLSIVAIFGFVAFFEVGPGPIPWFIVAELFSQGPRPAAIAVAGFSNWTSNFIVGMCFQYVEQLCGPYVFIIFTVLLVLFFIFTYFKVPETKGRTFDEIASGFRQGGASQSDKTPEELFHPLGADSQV
For `Cc1ccccc1Oc1ccc(Nc2ccnc(Nc3cccc(C(N)=O)c3)n2)cc1C(F)(F)F`, the inhibition was 4.26%.
With `CCOC(=O)C(C(C)=O)C(c1ccccc1)C(C(C)=O)C(=O)OCC` (stereo not drawn), the inhibition was determined as 3.08%.
As for `Cc1cccc2nc(-c3cccc(-c4cccc(NC(=O)Cc5c[nH]cn5)c4)c3)[nH]c12`, the inhibition is 1.54%.
Consider `CS(=O)(=O)c1ccc(-c2cncc(Nc3cccc([N+](=O)[O-])c3)c2)cc1`, for which the inhibition stood at 7.42%.
Consider `CN(C)CCNC(=O)c1ccc(-c2ccc3c(Nc4ccccc4)c(C(N)=O)cnc3c2)cc1`, for which the inhibition was 1.31%.
`COc1ccc2nccc([C@@H](O)CN3CCC(NCc4cc5cccc6c5n(c4=O)CCC6)CC3)c2c1`: the inhibition is 2.12%.
Take `CC(C)c1ccc(CN2CCC(NC(=O)c3ccc(-c4ccccc4F)s3)CC2)cc1`: the inhibition worked out at 0.51%.
`O=C(Nc1ccsc1)Nc1cccc(-c2cccc(-c3nc4ccccc4[nH]3)c2)c1`: the inhibition was 9.79%.
On the same count and under the same terms, the value for `Cc1ccc2nc(N/C(N)=N/C(=O)NC3CCCCC3)nc(C)c2c1` was 3.24%.
Turning to `CN(C)c1ccc(-c2csc(C(=O)NC3CCCCN(Cc4ccc(C(C)(C)C)cc4)C3)c2)cc1` (stereo not drawn), the inhibition was -1.22%.
With `O=C(Nc1ccc(-c2nc3ccccc3[nH]2)cc1)c1ccc(Cl)s1`, the inhibition amounted to 3.19%.
With `Oc1cc(Nc2ccnc3cc(-c4cccc(CN5CCOCC5)c4)ccc23)c(F)cc1Cl`, the inhibition was determined as 4.47%.
In the case of `COc1ccccc1N1CCN(C(C(=O)NCc2ccc3c(c2)OCO3)c2ccc3c(c2)OCCCO3)CC1` (stereo not drawn), the inhibition stood at 1.2%.
For the compound `Cc1ccc2ccccc2c1CCCON1C(=N)N=C(N)NC1(C)C`, the inhibition came to 4.76%.
In the case of `CN(C)S(=O)(=O)n1ncc2c3c(N)nc(N)nc3ccc21`, the inhibition worked out at 0.68%.
Take `Cc1[nH]c(C)c(-c2ccc(-c3ccccc3Cl)nc2)c(=O)c1Br`: the inhibition came out at 0.1%.
Still for that read-out and setting: for `COc1cc(NC(=O)/C=C/c2ccccc2Cl)cc(OCCN2CCC(O)(c3ccccc3)CC2)c1` the value was 6.07%; for `O=C(Nc1ccc(Cl)cc1F)NC1CCN(CCCCCNC(=O)C2CC2c2ccc(Cl)c(Cl)c2)CC1` (stereo not drawn), 1.08%; for `Cc1ccc(Nc2nc(N/N=C/c3cccc([N+](=O)[O-])c3)nc(Nc3ccccc3)n2)c(C)c1`, 2.34%.
Regarding `CC(CNC(=O)C(c1cc2ccccc2o1)N1CCN(C(c2ccccc2)c2ccccc2)CC1)c1ccccc1` (stereo not drawn), the inhibition turned out to be 3.49%.
Regarding `O=C(CSc1nn(-c2ccccc2)c(=S)s1)c1c[nH]c2ccccc12`, the inhibition is 2.16%.
As for `Cc1ccc(S(=O)(=O)N(C)c2ccccc2C(=O)Nc2ccccc2Oc2ccccc2)cc1`, the inhibition was -0.78%.
For the compound `COc1cc(Br)c(S(=O)(=O)n2cc(CN3CCC(N)CC3)c3cc(Cl)ccc32)cc1OC`, the inhibition amounted to 1.4%.
For the compound `COc1cc(C=NN=c2cc(C)[nH]c3ccccc23)cc(OC)c1OC`, the inhibition was determined as 3.56%.
For the compound `CCCc1cc(Cc2cnc(N)nc2N)c2cccnc2c1OC`, the inhibition worked out at 6.44%.
For the compound `CC(Cc1ccc(CNC(=O)NCc2ccc(CC(C)NCCc3cccc(Cl)c3)cc2)cc1)NCCc1cccc(Cl)c1` (stereo not drawn), the inhibition was determined as 82.9%.
As for `O=C(CCc1c[nH]cn1)Nc1ccc(-c2ccc(-c3nc4ccccc4[nH]3)cc2)cc1`, the inhibition was 19.3%.
For `CN(C)CCN(C)Cc1cccc(-c2cccc(NC(=O)c3cccc(C#N)c3)c2)c1`, the inhibition was 2.87%.
As for `COc1ccc2c(C)cc(NCCCN(C)C)nc2c1`, the inhibition amounted to 0.02%.
Consider `CN(C)c1ccc(-c2cscc2C(=O)NC2CCCN(Cc3cccnc3)C2)cc1` (stereo not drawn), for which the inhibition was -0.4%.
As for `COC(=O)c1ccc2nc(-c3ccc(/C=C/C(=O)NC4CCN(Cc5ccccc5)CC4)cc3)[nH]c2c1`, the inhibition amounted to 0.71%.
For `CC(=O)Oc1c(Br)c(C)nc(C)c1-c1ccc(Oc2ccc(OC(F)(F)F)cc2)cc1`, the inhibition was determined as 1.58%.
As to `COc1ccc2nccc(N3CCC(SCCNCc4ccc5c(n4)NC(=O)CS5)C3)c2n1` (stereo not drawn), the inhibition is -1.38%.
The same measure, in the same setting: the value for `Cc1ccc2cc(NC(=O)CCCCCCCON3C(N)=NC(N)=NC34CCCCC4)ccc2n1` was -1.59%; that for `C#CCOc1ccc(N2C(N)=NC(N)=NC2(C)C)cc1` was 2.23%.
Turning to `O=C(c1cc2nc3c(c(C(F)(F)F)n2n1)CCc1ccccc1-3)N1CCN2CCCC2C1` (stereo not drawn), the inhibition came out at 2.06%.
In the case of `Cc1cc(-c2cccc(CNCCc3ccc(Cl)cc3)c2)cnc1N`, the inhibition amounted to 6.5%.
On to `Oc1ccccc1CN1CCN(C(c2ccccc2)c2ccccc2)CC1`, for which the inhibition turned out to be 3.02%.
`COc1cc(NC(=O)c2sc(-c3ccc(Cl)cc3)cc2NC(=O)CN2CCCC2)ccc1OCCN1CCCC1`: the inhibition stood at 5.97%.

The next test addresses Hexose transporter 1 (Plasmodium falciparum) (UniProt O97467). The test can be described thus: ST_JUDE_LEISH: Cytotoxicity at 2uM final concentration against transgenic Leishmania Mexicana promastigotes LmPfHT that are glucose transport deficient and complemented with the Plasmodium falciparum hexose transporter. Activity is measured by DNA content using SYBR green in vitro. Format: functional.
Regarding `Cc1ccccc1Oc1ccc(Nc2ccnc(Nc3cccc(C(N)=O)c3)n2)cc1C(F)(F)F`, the inhibition is 3.48%.
`CCOC(=O)C(C(C)=O)C(c1ccccc1)C(C(C)=O)C(=O)OCC` (stereo not drawn): the inhibition was found to be 4.69%.
Consider `Cc1cccc2nc(-c3cccc(-c4cccc(NC(=O)Cc5c[nH]cn5)c4)c3)[nH]c12`, for which the inhibition stood at 2.27%.
`CS(=O)(=O)c1ccc(-c2cncc(Nc3cccc([N+](=O)[O-])c3)c2)cc1`: the inhibition came out at 7%.
Consider `CN(C)CCNC(=O)c1ccc(-c2ccc3c(Nc4ccccc4)c(C(N)=O)cnc3c2)cc1`, for which the inhibition turned out to be 1.74%.
`COc1ccc2nccc([C@@H](O)CN3CCC(NCc4cc5cccc6c5n(c4=O)CCC6)CC3)c2c1`: the inhibition amounted to 2.16%.
As to `CC(C)c1ccc(CN2CCC(NC(=O)c3ccc(-c4ccccc4F)s3)CC2)cc1`, the inhibition was 0.39%.
Same read-out and setting: the value for `O=C(Nc1ccsc1)Nc1cccc(-c2cccc(-c3nc4ccccc4[nH]3)c2)c1` was 10.8%; that for `Cc1ccc2nc(N/C(N)=N/C(=O)NC3CCCCC3)nc(C)c2c1` was 4.89%.
As for `CN(C)c1ccc(-c2csc(C(=O)NC3CCCCN(Cc4ccc(C(C)(C)C)cc4)C3)c2)cc1` (stereo not drawn), the inhibition was -0.61%.
On the same count and under the same terms, for `O=C(Nc1ccc(-c2nc3ccccc3[nH]2)cc1)c1ccc(Cl)s1` the value was 2.35%.
In the case of `Oc1cc(Nc2ccnc3cc(-c4cccc(CN5CCOCC5)c4)ccc23)c(F)cc1Cl`, the inhibition was 4.48%.
On the same count and under the same terms, the value for `COc1ccccc1N1CCN(C(C(=O)NCc2ccc3c(c2)OCO3)c2ccc3c(c2)OCCCO3)CC1` (stereo not drawn) was 1.04%; that for `Cc1ccc2ccccc2c1CCCON1C(=N)N=C(N)NC1(C)C` was 3.93%.
As for `CN(C)S(=O)(=O)n1ncc2c3c(N)nc(N)nc3ccc21`, the inhibition stood at 1.22%.
Turning to `Cc1[nH]c(C)c(-c2ccc(-c3ccccc3Cl)nc2)c(=O)c1Br`, the inhibition is 1.48%.
Take `COc1cc(NC(=O)/C=C/c2ccccc2Cl)cc(OCCN2CCC(O)(c3ccccc3)CC2)c1`: the inhibition turned out to be 3.45%.
With `O=C(Nc1ccc(Cl)cc1F)NC1CCN(CCCCCNC(=O)C2CC2c2ccc(Cl)c(Cl)c2)CC1` (stereo not drawn), the inhibition was 0.8%.
As for `Cc1ccc(Nc2nc(N/N=C/c3cccc([N+](=O)[O-])c3)nc(Nc3ccccc3)n2)c(C)c1`, the inhibition is 1.33%.
Turning to `CC(CNC(=O)C(c1cc2ccccc2o1)N1CCN(C(c2ccccc2)c2ccccc2)CC1)c1ccccc1` (stereo not drawn), the inhibition worked out at 3.31%.
Regarding `O=C(CSc1nn(-c2ccccc2)c(=S)s1)c1c[nH]c2ccccc12`, the inhibition was determined as 2.64%.
For the compound `Cc1ccc(S(=O)(=O)N(C)c2ccccc2C(=O)Nc2ccccc2Oc2ccccc2)cc1`, the inhibition was -0.51%.
Consider `COc1cc(Br)c(S(=O)(=O)n2cc(CN3CCC(N)CC3)c3cc(Cl)ccc32)cc1OC`, for which the inhibition was determined as 2.11%.
For the compound `COc1cc(C=NN=c2cc(C)[nH]c3ccccc23)cc(OC)c1OC`, the inhibition was 4.95%.
`CCCc1cc(Cc2cnc(N)nc2N)c2cccnc2c1OC`: the inhibition amounted to 4.01%.
As for `CC(Cc1ccc(CNC(=O)NCc2ccc(CC(C)NCCc3cccc(Cl)c3)cc2)cc1)NCCc1cccc(Cl)c1` (stereo not drawn), the inhibition was found to be 79%.
In the case of `O=C(CCc1c[nH]cn1)Nc1ccc(-c2ccc(-c3nc4ccccc4[nH]3)cc2)cc1`, the inhibition was determined as 16.7%.
On the same count and under the same terms, for `CN(C)CCN(C)Cc1cccc(-c2cccc(NC(=O)c3cccc(C#N)c3)c2)c1` the value was 2.86%; for `COc1ccc2c(C)cc(NCCCN(C)C)nc2c1`, -0.64%; for `CN(C)c1ccc(-c2cscc2C(=O)NC2CCCN(Cc3cccnc3)C2)cc1` (stereo not drawn), -0.27%.
On the same count and under the same terms, the value for `COC(=O)c1ccc2nc(-c3ccc(/C=C/C(=O)NC4CCN(Cc5ccccc5)CC4)cc3)[nH]c2c1` was 5.26%.
With `CC(=O)Oc1c(Br)c(C)nc(C)c1-c1ccc(Oc2ccc(OC(F)(F)F)cc2)cc1`, the inhibition stood at 0.11%.
In the case of `COc1ccc2nccc(N3CCC(SCCNCc4ccc5c(n4)NC(=O)CS5)C3)c2n1` (stereo not drawn), the inhibition is -0.72%.
In the case of `Cc1ccc2cc(NC(=O)CCCCCCCON3C(N)=NC(N)=NC34CCCCC4)ccc2n1`, the inhibition was 0.8%.
In the case of `C#CCOc1ccc(N2C(N)=NC(N)=NC2(C)C)cc1`, the inhibition was 1.16%.
For `O=C(c1cc2nc3c(c(C(F)(F)F)n2n1)CCc1ccccc1-3)N1CCN2CCCC2C1` (stereo not drawn), the inhibition was found to be 2.1%.
As to `Cc1cc(-c2cccc(CNCCc3ccc(Cl)cc3)c2)cnc1N`, the inhibition was found to be 6.59%.
`Oc1ccccc1CN1CCN(C(c2ccccc2)c2ccccc2)CC1`: the inhibition was determined as 6.5%.
As to `COc1cc(NC(=O)c2sc(-c3ccc(Cl)cc3)cc2NC(=O)CN2CCCC2)ccc1OCCN1CCCC1`, the inhibition stood at 9.91%.

The values are drawn from ChEMBL document CHEMBL3433997, “St. Jude Leishmania screening dataset” (2016).
